Values joined by “and” are separate entries in the source; they are usually repeats but may differ in a detail not shown here. Identical values can stand only once. Results filed as inconclusive are left out. Unmarked numbers belong to inactive results. Active and inactive are the calls of the source. Unless noted, calls come from the whole dose curve; as a rule, active = well fitted curve in the direction sought with a large enough effect; inconclusive = small, poorly fitted or top-dose-only effect, or another doubt; inactive = no such curve, though single readings can be large; an effect the other way counts as inactive or inconclusive.

This passage reports Potency, outcome and activation results from PubChem BioAssay (NCATS).

For assay [1], the target named is Cytochrome P450 2D6 (Homo sapiens) (UniProt P10635). The assay is described as follows: Cytochrome P450 family 2 subfamily D member 6 (CYP2D6) small molecule antagonists: luciferase biochemical (cell-free) qHTS assay (AID 1645840; active = well fitted curve in the direction sought with a large enough effect in the repeat runs; an effect the other way counts as inactive or inconclusive; note: nearly all actives have a fitted effect of over 55% in size; note: potency is the fitted concentration of half-maximal effect). An outline of the steps: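 P450-Glo CYP2D6 system: proluciferin substrate converted by enzyme to luciferin, read by luminescence proportional to activity. Enzyme-substrate mix with compound 10 min at room temperature, then NADPH regeneration 1 h before detection reagent.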
(qHTS replaces the single test concentration by a dilution series.)

For assay [2], the target named is Cytochrome P450 2C9 (Homo sapiens) (UniProt P11712). The assay is described as follows: Cytochrome P450 family 2 subfamily C member 9 (CYP2C9) small molecule antagonists: luciferase biochemical (cell-free) qHTS assay (AID 1645842; active = well fitted curve in the direction sought with a large enough effect in the repeat runs; an effect the other way counts as inactive or inconclusive; note: nearly all actives have a fitted effect of over 55% in size; note: potency is the fitted concentration of half-maximal effect). An outline of the steps: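 P450-Glo CYP2C9 system: proluciferin substrate with enzyme in mix containing 0.4% BSA, 10 min at room temperature, then NADPH regeneration solution added and incubated 1 h at 37C. Detection reagent stopped reaction; luminescence read after 20 min as RLU.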

Assay [3] in a line: Primary qHTS for inhibitors of nuclear receptor binding SET domain protein 2 (NSD2) in an isogenic RCH-ACV NSD2 p.E1099K mutant (9B) (AID 1645876). Note: nearly all actives have a fitted effect of over 70% in size. Note: potency is the fitted concentration of half-maximal effect.
A short description of assay [4]: Primary qHTS for inhibitors of nuclear receptor binding SET domain protein 2 (NSD2) in an RCH-ACV wild type WT cells (2C) (AID 1645877). Note: nearly all actives have a fitted effect of over 70% in size. Note: potency is the fitted concentration of half-maximal effect.
A further assay has as its target Papain (Carica papaya) (UniProt P00784). As to the kind of experiment: Primary qHTS assay for inhibitors of the protease papain (AID 1645873).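 Note: papain turnover of Z-FR-AMC read as the AMC fluorescence gain over 10 min; series mostly up to about 50 µM; % is set by controls: 0 for no effect and ±100 for the full control effect.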
The target of assay [5] is N-terminal Xaa-Pro-Lys N-methyltransferase 1 (Homo sapiens) (UniProt Q9BV86). The assay is described as follows: Confirmatory qHTS for Inhibitors of N-terminal methyltransferase 1 (NTMT1): MTaseGlo Assay (AID 1645874). Note: potency is the fitted concentration of half-maximal effect; nearly all actives have a fitted effect of over 65% in size. An outline of the steps:
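Room-temperature NTMT1 reaction, 30 min, with 100 uM SAM and 1 uM SPKRIA substrate; enzyme 125 nM. Read-out: MTase-Glo luminescence, normalized to no-enzyme and DMSO controls.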

In assay [6] the target is Rap guanine nucleotide exchange factor 3 (Homo sapiens) (UniProt O95398). The assay is described as follows: Confirmatory qHTS for agonist of cAMP-regulated guanine nucleotide exchange factor 3 (EPAC1) (AID 1645881).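 Note: EPAC1 catalysed release of BODIPY-GDP from Rap1B seen as fluorescence loss; 100% = effect of cAMP agonist control; nearly all actives have a fitted effect of over 75% in size.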
Assay [7] addresses Rap guanine nucleotide exchange factor 4 (Homo sapiens) (UniProt Q8WZA2). As to the kind of experiment: Confirmatory qHTS for agonist of cAMP-regulated guanine nucleotide exchange factor 4 (EPAC2) (AID 1645884).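 Note: nucleotide exchange releases bodipy-GDP from Rap1 and this lowers its fluorescence; % is set by controls: 0 for no effect and ±100 for the full control effect; nearly all actives have a fitted effect of over 65% in size.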

Sequence of Cytochrome P450 2C9 (Homo sapiens) (P11712 whole entry, looked up): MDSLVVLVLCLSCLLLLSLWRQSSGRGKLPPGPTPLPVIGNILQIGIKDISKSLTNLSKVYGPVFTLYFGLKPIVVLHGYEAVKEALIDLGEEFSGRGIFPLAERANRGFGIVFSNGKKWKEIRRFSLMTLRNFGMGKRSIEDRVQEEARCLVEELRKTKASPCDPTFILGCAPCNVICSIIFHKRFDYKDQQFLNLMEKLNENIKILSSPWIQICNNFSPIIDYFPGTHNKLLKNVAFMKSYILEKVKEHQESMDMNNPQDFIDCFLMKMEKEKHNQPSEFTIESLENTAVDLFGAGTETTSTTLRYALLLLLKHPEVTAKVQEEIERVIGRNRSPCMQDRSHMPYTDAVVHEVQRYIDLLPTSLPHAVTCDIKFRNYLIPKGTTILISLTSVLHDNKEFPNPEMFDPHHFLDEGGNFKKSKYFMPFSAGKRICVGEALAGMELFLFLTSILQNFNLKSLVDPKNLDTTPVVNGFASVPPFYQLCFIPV
Sequence of Cytochrome P450 2D6 (Homo sapiens) (P10635 whole entry, looked up): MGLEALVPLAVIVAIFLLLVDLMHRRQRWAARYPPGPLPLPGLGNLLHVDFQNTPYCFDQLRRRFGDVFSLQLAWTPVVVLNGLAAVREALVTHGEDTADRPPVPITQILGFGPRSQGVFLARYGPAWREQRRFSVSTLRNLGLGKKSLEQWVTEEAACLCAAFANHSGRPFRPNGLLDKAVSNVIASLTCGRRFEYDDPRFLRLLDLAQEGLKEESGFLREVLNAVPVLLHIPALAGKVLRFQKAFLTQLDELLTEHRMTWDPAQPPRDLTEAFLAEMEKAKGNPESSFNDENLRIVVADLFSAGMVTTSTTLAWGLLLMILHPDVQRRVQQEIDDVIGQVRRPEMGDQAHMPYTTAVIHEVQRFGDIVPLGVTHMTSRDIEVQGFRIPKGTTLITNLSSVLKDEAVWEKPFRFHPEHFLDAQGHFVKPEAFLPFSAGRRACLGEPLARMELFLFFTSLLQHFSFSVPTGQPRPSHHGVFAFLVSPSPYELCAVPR
Sequence of N-terminal Xaa-Pro-Lys N-methyltransferase 1 (Homo sapiens) (Q9BV86 whole entry, looked up): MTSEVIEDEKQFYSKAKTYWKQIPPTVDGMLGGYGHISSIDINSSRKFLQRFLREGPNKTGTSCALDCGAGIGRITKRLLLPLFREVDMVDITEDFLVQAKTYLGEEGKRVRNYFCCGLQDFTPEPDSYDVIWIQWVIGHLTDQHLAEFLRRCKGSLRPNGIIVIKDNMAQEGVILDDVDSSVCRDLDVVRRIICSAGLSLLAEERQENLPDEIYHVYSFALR
Sequence of Rap guanine nucleotide exchange factor 4 (Homo sapiens) (Q8WZA2 whole entry, looked up): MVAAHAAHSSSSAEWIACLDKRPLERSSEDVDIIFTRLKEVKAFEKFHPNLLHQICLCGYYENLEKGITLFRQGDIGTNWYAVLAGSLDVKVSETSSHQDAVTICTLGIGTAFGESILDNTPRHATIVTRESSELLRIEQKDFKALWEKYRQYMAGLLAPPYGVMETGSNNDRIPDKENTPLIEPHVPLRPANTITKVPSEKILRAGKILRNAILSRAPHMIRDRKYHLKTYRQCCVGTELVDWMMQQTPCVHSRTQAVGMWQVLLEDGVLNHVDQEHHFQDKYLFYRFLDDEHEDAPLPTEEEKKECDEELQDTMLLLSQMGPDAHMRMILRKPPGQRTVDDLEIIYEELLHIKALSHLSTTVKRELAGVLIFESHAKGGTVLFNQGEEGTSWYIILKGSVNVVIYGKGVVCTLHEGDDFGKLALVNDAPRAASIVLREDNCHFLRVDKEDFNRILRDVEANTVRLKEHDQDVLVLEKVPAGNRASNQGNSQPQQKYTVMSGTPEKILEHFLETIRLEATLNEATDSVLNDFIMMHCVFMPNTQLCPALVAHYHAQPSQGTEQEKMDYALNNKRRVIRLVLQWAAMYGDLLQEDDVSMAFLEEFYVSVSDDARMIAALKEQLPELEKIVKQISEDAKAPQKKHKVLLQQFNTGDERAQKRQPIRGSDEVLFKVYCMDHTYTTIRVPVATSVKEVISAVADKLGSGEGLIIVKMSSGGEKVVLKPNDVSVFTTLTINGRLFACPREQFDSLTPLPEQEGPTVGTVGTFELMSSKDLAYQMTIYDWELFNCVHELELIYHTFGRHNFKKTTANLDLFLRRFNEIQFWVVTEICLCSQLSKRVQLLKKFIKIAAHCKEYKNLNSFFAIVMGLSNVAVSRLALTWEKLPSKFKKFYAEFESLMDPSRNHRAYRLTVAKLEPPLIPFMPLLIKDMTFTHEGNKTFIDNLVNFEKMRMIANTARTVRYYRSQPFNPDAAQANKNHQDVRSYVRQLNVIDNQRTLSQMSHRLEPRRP
Sequence of Rap guanine nucleotide exchange factor 3 (Homo sapiens) (O95398 whole entry, looked up): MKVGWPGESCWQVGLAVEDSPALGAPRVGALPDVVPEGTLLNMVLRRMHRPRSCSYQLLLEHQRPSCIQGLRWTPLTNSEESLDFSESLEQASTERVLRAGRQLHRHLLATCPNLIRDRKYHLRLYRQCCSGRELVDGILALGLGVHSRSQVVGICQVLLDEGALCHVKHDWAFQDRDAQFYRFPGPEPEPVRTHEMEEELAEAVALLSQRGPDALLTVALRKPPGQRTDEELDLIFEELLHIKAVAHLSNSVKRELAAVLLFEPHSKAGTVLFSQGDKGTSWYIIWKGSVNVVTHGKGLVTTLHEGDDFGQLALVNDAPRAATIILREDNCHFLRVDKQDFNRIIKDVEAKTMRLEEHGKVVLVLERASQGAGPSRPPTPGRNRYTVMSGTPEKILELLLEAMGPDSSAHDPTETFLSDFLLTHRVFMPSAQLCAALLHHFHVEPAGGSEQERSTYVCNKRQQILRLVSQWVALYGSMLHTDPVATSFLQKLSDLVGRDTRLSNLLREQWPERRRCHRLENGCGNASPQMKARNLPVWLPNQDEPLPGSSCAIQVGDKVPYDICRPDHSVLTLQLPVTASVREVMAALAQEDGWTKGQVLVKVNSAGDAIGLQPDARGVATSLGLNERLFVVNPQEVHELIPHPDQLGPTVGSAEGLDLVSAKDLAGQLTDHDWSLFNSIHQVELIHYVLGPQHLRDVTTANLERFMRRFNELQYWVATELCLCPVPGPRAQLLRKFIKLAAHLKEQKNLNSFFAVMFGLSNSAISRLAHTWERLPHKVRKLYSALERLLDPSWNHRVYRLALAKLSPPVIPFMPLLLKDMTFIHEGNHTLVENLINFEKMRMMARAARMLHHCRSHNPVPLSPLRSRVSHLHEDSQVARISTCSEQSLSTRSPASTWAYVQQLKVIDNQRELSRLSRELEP
Sequence of Papain (Carica papaya) (P00784 whole entry, looked up): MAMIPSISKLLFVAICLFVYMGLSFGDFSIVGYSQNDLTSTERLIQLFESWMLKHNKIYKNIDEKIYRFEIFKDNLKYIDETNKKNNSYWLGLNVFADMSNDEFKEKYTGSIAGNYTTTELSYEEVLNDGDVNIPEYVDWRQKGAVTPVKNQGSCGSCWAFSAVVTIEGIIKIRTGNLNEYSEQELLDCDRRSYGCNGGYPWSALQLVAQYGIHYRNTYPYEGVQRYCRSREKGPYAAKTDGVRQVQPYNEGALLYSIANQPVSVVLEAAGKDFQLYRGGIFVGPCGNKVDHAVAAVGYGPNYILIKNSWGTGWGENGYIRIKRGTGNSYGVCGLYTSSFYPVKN

As for `CSc1cccc(Nc2ncc3cc(-c4c(Cl)cccc4Cl)c(=O)n(C)c3n2)c1`, in assay [1], the Potency result is “inactive”. In addition, the Potency was 4.25 µM (active) in assay [2], 2.06 µM (active) in assay [3] and 2.06 µM (active) in assay [4].
For the compound `CCCCC[C@H](O)C=C[C@H]1[C@H](O)CC(=O)[C@H]1CC=CCCCC(=O)O`, the Potency result in assay [1] and in assay [2] was “inactive” in each case. The results for the Potency in assay [3] and in assay [4] were 0.417 µM (active) and 23.7 µM (active), respectively.
As to `CC(C)CNc1ccnc(NCc2csc(-c3ccccc3)n2)n1`, the Potency was 1.2 µM (active) in assay [1], 10.7 µM (active) in assay [2], 5.9 µM (active) in assay [3] and 8.33 µM (active) in assay [4].
Take `Cn1cnc(-c2cc3nccc(Oc4ccc(NC(=S)NC(=O)Cc5ccccc5)cc4F)c3s2)c1`: the Potency entry in assay [1] is “inactive”. Further, the Potency was 1.9 µM (active) in assay [2]; 5.15 µM (active) and 2.95 µM (active) in assay [3]; 5.78 µM (active) and 3.32 µM (active) in assay [4].
In the case of `NS(=O)(=O)c1ccc(Nc2nc(OCC3CCCCC3)c3[nH]cnc3n2)cc1`, the Potency in assay [1] is 19 µM (active); in assay [2], 26.8 µM (active); in assay [3], 13.2 µM (active); in assay [4] it was 13.2 µM (active).
In the case of `CN1CCC(COc2cnc(-c3cccc(Cn4nc(-c5cccc(C#N)c5)ccc4=O)c3)nc2)CC1`, the Potency result in assay [1] was “inactive”. Further, the Potency in assay [2] is 16.9 µM (active); in assay [3], 11.8 µM (active) and 16.3 µM (active); in assay [4], 10.5 µM (active) and 16.3 µM (active).
As for `C[C@@]1(c2cc(-c3cncnc3)c(F)cc2F)CCSC(N)=N1`, the Potency was 6.74 µM (active) in assay [1] and 16.9 µM (active) in assay [2]. The Potency result in assay [3] and in assay [4] was “inactive” each time.
Take `Cc1cnc(CNC(=O)c2c(=O)c3ccc(N4CCCN(C)CC4)nc3n3c2sc2ccccc23)cn1`: the Potency entry in assay [1] and in assay [2] was “inactive” in each case. For the same compound, the Potency in assay [3] was 0.152 µM (active); in assay [4], 0.121 µM (active).
Regarding `CCc1cc(-c2n[nH]c(C)c2-c2ccc3c(c2)OCCO3)c(O)cc1O`, the Potency in assay [1] is 4.25 µM (active); in assay [2], 0.756 µM (active); in assay [3], 8.33 µM (active); in assay [4] it was 7.42 µM (active).
`O[C@@H](COc1cccc2ncccc12)CN1CCN(C2c3ccccc3[C@@H]3[C@H](c4ccccc42)C3(F)F)CC1` (stereo partly specified): the Potency in assay [1] was 13.8 µM (active) and 10.7 µM (active); in assay [2], 10.7 µM (active); in assay [3], 15 µM (active); in assay [4], 10.6 µM (active).
Consider `CC(C)(O)CC(=O)NCCn1ccc2ncnc(Nc3ccc(Oc4cccc(C(F)(F)F)c4)c(Cl)c3)c21`, for which the Potency in assay [1] is 12 µM (active); in assay [2], 5.35 µM (active); in assay [3], 20.5 µM (active) and 11.8 µM (active); in assay [4], 20.5 µM (active) and 13.2 µM (active).
In the case of `O=c1[nH]nc(OCCCc2ccc(Cl)cc2)c(NCc2cccnc2)c1Br`, the Potency in assay [1] is 10.7 µM (active); in assay [2] it was 1.51 µM (active); in assay [3], 8.17 µM (active); in assay [4], 9.16 µM (active).
As for `Cc1nn(Cc2ccccc2Cl)c(C)c1CN(C)CC(O)COc1ccc(Cl)cc1` (stereo unspecified), the Potency in assay [1] is 0.536 µM (active); in assay [3], 18.6 µM (active); in assay [4] it was 14.8 µM (active). Also, the Potency result in assay [2] was “inactive”.
For the compound `Cc1ccccc1C(=O)c1ccc(Nc2ccc(Br)cc2N)cc1Cl`, the Potency in assay [1] was 15.1 µM (active); in assay [2], 10.7 µM (active); in assay [3], 16.6 µM (active) and 5.78 µM (active); in assay [4], 10.5 µM (active) and 9.2 µM (active).
As to `Nc1ccc(-c2ccc3ncc4ccc(=O)n(-c5cccc(C(F)(F)F)c5)c4c3c2)cn1`, the Potency in assay [1] is 23.9 µM (active); in assay [2], 2.13 µM (active); in assay [3], 14.8 nM (active) and 23.1 nM (active); in assay [4], 20.9 nM (active) and 18.4 nM (active).
As for `c1cc(OCCN2CCCCC2)cc(-c2n[nH]c3ccc(-c4ncn[nH]4)cc23)c1`, the Potency was 15.1 µM (active) in assay [1], 16.6 µM (active) in assay [3] and 13.2 µM (active) in assay [4]. Besides, the Potency result in assay [2] is “inactive”.
In the case of `C=CCc1cccc(C=NNC(=O)CN2CCN(Cc3ccccc3)CC2)c1O`, the compound was called inactive with Papain (Carica papaya).
As for `Nc1[nH]nc2nnc(-c3c(-c4ccccc4)nn4ccccc34)cc12`, in assay [5], the Potency is 11.2 µM (active).
As for `NC(=O)c1nnn(Cc2cc(Cl)c(C(=O)c3ccc(Cl)cc3)c(Cl)c2)c1N`, in assay [6], the Potency entry is “inactive”. Further, the activation in assay [7] is 5.43% [at 17.1 µM, percent relative to cAMP agonist control].
With `CC(NCCc1ccc(O)cc1)C(O)c1ccc(O)cc1` (stereo unspecified), the Potency entry in assay [3] and in assay [4] was “inactive” each time.
Turning to `CN(C)c1ccccc1CN1CCCN(Cc2ccccc2N(C)C)C1c1ccncc1`, the Potency is 14.8 µM (active) in assay [3] and 10.5 µM (active) in assay [4].
In the same order, the values of `CCCCOCCOc1nc(-c2ccc(C(=O)O)c(F)c2)sc1C` are “inactive” and “inactive”.
Consider `Nc1ncnc2c1ncn2[C@@H]1O[C@H](CO)[C@@H](O)[C@@H]1O`, for which the Potency in assay [3] and in assay [4] was 16.6 µM (active) throughout.
